# Measurements: PubChem BioAssay (EPA / NIEHS)
# Calls of active or inactive are those of the source. The calls were made as follows: active = hit-call score of the fitted dose curve at least 0.9, where 1 is the maximum; inactive = score below 0.9.
# Key:
# [1] = ATG_GLI_CIS: Attagene CIS-FACTORIAL HepG2 Assay for human Zinc Finger Protein GLI1 (AID 2282945); settings: HepG2, Attagene cis-factorial reporter mRNA, GLI element; actives raise or lower the signal
# Procedure, shortened: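 HepG2 cells transiently transfected with cis-promoter multiplexed reporter units report endogenous transcription factor activity. After 24 h chemical exposure, reporter mRNA was quantified by RT-PCR, 6-FAM labelling, HpaI digestion and capillary electrophoresis, with bidirectional fitting against DMSO.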
# [2] = target: Bile acid receptor (Homo sapiens) (UniProt Q96RI1); test: ATG_IR1_CIS: Attagene CIS-FACTORIAL HepG2 Assay for human Nuclear Receptor Subfamily 1 Group H Member 4 (NR1H4), IR1 submotif (AID 2282946); settings: IR1 reporter transcription, actives raise or lower the signal
# Chain of Bile acid receptor (Homo sapiens) (Q96RI1 whole entry, looked up): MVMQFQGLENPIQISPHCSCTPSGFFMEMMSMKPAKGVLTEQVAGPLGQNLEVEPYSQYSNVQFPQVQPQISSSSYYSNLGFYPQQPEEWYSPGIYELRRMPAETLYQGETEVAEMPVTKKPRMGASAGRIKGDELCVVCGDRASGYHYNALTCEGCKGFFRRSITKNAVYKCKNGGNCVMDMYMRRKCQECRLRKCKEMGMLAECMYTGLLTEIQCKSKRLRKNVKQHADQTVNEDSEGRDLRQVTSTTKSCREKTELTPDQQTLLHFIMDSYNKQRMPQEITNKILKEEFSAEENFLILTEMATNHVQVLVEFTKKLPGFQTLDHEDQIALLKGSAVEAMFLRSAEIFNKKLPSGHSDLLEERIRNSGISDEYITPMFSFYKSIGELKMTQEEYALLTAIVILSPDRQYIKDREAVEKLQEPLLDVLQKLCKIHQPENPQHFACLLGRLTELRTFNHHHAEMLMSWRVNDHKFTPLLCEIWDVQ
# Procedure, shortened: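 Transient MRTU transfection, HepG2; 24 h dosing; RNA → RT-PCR → 6-FAM primer extension → HpaI digest → capillary electrophoresis fluorescence. Gain/loss of signal fitted relative to DMSO.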
# [3] = ATG_ISRE_CIS: Attagene CIS-FACTORIAL HepG2 Assay for human Interferon Regulatory Factor 1 (IRF1) binding to an Interferon-Stimulated Response Element (ISRE) (AID 2282948); settings: HepG2 ISRE cis-reporter (Attagene), mRNA transcription readout; actives raise or lower the signal
# Procedure, shortened: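 Transfected HepG2 (multiple reporter transcription units, cis elements) dosed 24 h. RNA → oligo(dT) RT → PCR → 6-FAM primer extension → HpaI → CE. DMSO = negative control/baseline.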
# [4] = ATG_M_32_CIS: Attagene CIS-FACTORIAL HepG2 Assay for M32 Transcription Factor (Internal Marker) (AID 2282949); settings: HepG2 Attagene cis-factorial M32 reporter, mRNA; actives raise or lower the signal;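 also: background control marker of the multiplexed CIS panel rather than a real target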
# Procedure, shortened: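 Fluorescent capillary electrophoresis peaks of HpaI-digested, FAM-labelled RT-PCR reporter products give the signal. Source: transiently transfected human liver HepG2 cells, 24 h after chemical dosing; bidirectional fitting against DMSO.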
# [5] = ATG_M_06_CIS: Attagene CIS-FACTORIAL HepG2 Assay for M06 Transcription Factor (Internal Marker) (AID 2282950); settings: HepG2 Attagene CIS-FACTORIAL M06 internal marker reporter; actives raise or lower the signal
# Procedure, shortened: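 Read-out is fluorescence of labelled reporter cDNA fragments resolved by capillary electrophoresis after RT-PCR. Cells: HepG2 carrying transfected cis-promoter reporter units, treated 24 h. Gain or loss of signal fitted relative to DMSO.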
# [6] = target: Hypoxia-inducible factor 1-alpha (Homo sapiens) (UniProt Q16665); test: ATG_HIF1a_CIS: Attagene CIS-FACTORIAL HepG2 Assay for human Hypoxia Inducible Factor 1 (HIF1A) (AID 2282951); settings: HepG2 Attagene cis-factorial HIF1a reporter transcription; actives raise or lower the signal
# Chain of Hypoxia-inducible factor 1-alpha (Homo sapiens) (Q16665 whole entry, looked up): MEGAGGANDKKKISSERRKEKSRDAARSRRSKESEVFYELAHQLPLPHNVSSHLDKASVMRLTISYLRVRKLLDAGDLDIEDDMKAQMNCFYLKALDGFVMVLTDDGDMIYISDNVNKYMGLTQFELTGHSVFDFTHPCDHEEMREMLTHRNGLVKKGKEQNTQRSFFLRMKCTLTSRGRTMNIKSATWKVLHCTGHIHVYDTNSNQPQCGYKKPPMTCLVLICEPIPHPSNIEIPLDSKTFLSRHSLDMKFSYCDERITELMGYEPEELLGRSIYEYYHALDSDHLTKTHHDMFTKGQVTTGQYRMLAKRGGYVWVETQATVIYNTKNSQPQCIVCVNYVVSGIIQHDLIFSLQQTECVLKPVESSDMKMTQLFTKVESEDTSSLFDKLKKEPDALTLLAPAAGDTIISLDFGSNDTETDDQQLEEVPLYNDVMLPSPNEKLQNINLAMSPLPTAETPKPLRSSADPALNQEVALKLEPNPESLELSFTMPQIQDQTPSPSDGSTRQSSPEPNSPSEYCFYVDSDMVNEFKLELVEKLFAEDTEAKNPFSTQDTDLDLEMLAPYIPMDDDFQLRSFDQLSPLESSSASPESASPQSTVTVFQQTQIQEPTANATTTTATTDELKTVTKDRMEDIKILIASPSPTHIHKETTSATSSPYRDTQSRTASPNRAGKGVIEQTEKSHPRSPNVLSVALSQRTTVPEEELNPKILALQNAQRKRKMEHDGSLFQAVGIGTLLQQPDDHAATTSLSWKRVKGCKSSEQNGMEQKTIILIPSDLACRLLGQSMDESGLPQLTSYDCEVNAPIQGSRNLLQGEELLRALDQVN
# Procedure, shortened: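 Dosed 24 h, transfected HepG2 cells yielded total RNA whose reporter transcripts were RT-PCR-amplified and sized by capillary electrophoresis using fluorescent labelling; DMSO defined baseline, with gain and loss of signal both fitted.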
# [7] = target: Heat shock factor protein 1 (Homo sapiens) (UniProt Q00613); test: ATG_HSE_CIS: Attagene CIS-FACTORIAL HepG2 Assay for human Heat Shock Transcription Factor 1 (HSE) (AID 2282953); settings: HepG2 HSE cis-reporter, Attagene RNA transcription; actives raise or lower the signal
# Chain of Heat shock factor protein 1 (Homo sapiens) (Q00613 whole entry, looked up): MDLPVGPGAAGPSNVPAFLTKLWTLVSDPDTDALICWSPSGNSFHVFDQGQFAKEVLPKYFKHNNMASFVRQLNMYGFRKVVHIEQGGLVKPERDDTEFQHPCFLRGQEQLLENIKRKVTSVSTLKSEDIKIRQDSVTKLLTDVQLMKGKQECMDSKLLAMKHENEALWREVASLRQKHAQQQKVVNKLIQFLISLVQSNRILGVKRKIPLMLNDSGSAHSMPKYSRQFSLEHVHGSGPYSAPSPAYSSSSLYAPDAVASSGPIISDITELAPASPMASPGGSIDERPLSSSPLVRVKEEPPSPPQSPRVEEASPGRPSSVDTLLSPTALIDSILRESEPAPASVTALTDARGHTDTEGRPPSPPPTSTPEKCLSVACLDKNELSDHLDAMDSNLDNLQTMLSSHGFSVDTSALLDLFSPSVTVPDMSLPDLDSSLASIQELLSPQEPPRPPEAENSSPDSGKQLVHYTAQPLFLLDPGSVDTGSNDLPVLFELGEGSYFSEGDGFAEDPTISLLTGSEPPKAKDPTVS
# Procedure, shortened: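 HepG2, transient MRTU transfection, cis-promoter reporters (endogenous TF activity). 24 h compound. RNA → oligo(dT) RT → PCR → 6-FAM primer extension → HpaI cut → CE. Bidirectional fit vs DMSO.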
# [8] = ATG_MRE_CIS: Attagene CIS-FACTORIAL HepG2 Assay for human Metal Responsive Element (MRE) (AID 2282954); settings: HepG2 MRE cis-reporter transcription, Attagene multiplex; actives raise or lower the signal
# Procedure, shortened: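 Step one: transfect HepG2 with cis-regulated reporter units. Step two: dose 24 h. Step three: isolate RNA, RT-PCR, 6-FAM label, HpaI digest, capillary electrophoresis. Fit bidirectionally to DMSO.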
# [9] = ATG_PBREM_CIS: Attagene CIS-FACTORIAL HepG2 Assay for human Phenobarbital-responsive Enhancer Module (PBREM) (AID 2282955); settings: HepG2 PBREM cis-reporter, Attagene multiplexed transcription; actives raise or lower the signal
# Procedure, shortened: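 Transfected liver-derived HepG2 cells exposed 24 h; PBREM reporter transcript quantified via RT-PCR and capillary electrophoresis, with activity in either direction referenced to DMSO.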
# [10] = ATG_PXRE_CIS: Attagene CIS-FACTORIAL HepG2 Assay for human Pregnane X Receptor Element (PXRE) (AID 2282957); settings: HepG2 Attagene CIS-FACTORIAL PXRE reporter, mRNA; actives raise or lower the signal
# Procedure, shortened: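 HepG2 cells transiently transfected with cis-element-driven multiplexed reporter units; after 24 h chemical exposure, reporter mRNA measured by RT-PCR, 6-FAM labelling, HpaI digestion and capillary electrophoresis. Bidirectional fitting relative to DMSO.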
# [11] = ATG_PPRE_CIS: Attagene CIS-FACTORIAL HepG2 Assay for human Peroxisome Proliferator-activated Response Element (PPRE) (AID 2282958); settings: HepG2 PPRE cis-element reporter, Attagene transcription factor profiling; actives raise or lower the signal
# Procedure, shortened: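 Measured endpoint: PPRE-controlled reporter mRNA, detected by RT-PCR and capillary electrophoresis fluorescence, from transiently transfected HepG2 cells 24 h after dosing. Curves fitted in both directions using DMSO baseline.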
# [12] = ATG_RORE_CIS: Attagene CIS-FACTORIAL HepG2 Assay for human RAR-related Orphan Receptor Element (RORE) (AID 2282959); settings: HepG2 Attagene cis-factorial RORE reporter, mRNA; actives raise or lower the signal
# Procedure, shortened: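 Transiently transfected HepG2 reporter cells were treated 24 h. Reporter transcripts were detected by RT-PCR and capillary electrophoresis, with bidirectional fitting against DMSO.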
# [13] = ATG_Sox_CIS: Attagene CIS-FACTORIAL HepG2 Assay for human SRY-box transcription factor (SOX) (AID 2282960); settings: HepG2 Attagene cis-factorial SOX reporter, mRNA; actives raise or lower the signal
# Procedure, shortened: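 Gain- or loss-of-signal endpoint, fitted bidirectionally with DMSO as negative control. Based on reporter mRNA from transfected HepG2 cells harvested 24 h post-treatment and quantified via RT-PCR and capillary electrophoresis.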
# [14] = target: Transcription factor Sp1 (Homo sapiens) (UniProt P08047); test: ATG_Sp1_CIS: Attagene CIS-FACTORIAL HepG2 Assay for human Specificity Protein 1 (Sp1) (AID 2282961); settings: HepG2 Sp1 cis-reporter transcription, actives raise or lower the signal
# Chain of Transcription factor Sp1 (Homo sapiens) (P08047 whole entry, looked up, the tested form may be a part): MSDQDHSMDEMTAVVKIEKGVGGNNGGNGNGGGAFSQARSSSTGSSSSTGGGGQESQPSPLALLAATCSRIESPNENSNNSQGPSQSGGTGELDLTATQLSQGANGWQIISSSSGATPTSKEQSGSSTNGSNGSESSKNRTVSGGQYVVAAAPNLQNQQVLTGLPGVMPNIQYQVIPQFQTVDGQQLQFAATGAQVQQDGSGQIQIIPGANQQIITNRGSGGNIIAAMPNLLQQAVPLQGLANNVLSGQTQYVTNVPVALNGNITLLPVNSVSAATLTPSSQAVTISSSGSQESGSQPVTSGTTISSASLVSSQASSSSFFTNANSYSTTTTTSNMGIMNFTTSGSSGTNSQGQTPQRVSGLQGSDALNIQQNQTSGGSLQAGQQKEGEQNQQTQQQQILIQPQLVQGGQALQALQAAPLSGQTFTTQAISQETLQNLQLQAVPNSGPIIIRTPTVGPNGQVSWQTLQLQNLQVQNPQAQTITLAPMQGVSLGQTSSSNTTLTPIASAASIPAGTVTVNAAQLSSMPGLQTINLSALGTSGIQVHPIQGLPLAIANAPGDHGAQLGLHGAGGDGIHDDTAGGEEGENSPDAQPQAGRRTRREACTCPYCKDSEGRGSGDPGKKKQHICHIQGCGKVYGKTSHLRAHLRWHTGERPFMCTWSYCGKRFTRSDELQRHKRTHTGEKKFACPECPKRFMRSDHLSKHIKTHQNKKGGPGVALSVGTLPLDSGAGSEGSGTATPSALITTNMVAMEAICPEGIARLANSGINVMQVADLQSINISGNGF
# Procedure, shortened: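 Endpoint reflects endogenous Sp1 transcriptional activity, not an exogenous fusion protein: HepG2 cells with transfected cis-regulated reporters, 24 h dosing, RT-PCR/capillary electrophoresis mRNA read-out, DMSO-normalised bidirectional fit.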
# [15] = ATG_SREBP_CIS: Attagene CIS-FACTORIAL HepG2 Assay for human Sterol Regulatory Element Binding (SREBP) (AID 2282962); settings: HepG2 Attagene cis-factorial SREBP reporter, mRNA; actives raise or lower the signal
# Procedure, shortened: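 Transfected HepG2 (cis-regulated reporter library, endogenous TFs) → compound 24 h → total RNA → oligo(dT) RT → reporter-specific PCR → FAM primer extension, HpaI cut → CE fluorescence. Fit bidirectional vs DMSO.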
# [16] = target: Signal transducer and activator of transcription 3 (Homo sapiens) (UniProt P40763); test: ATG_STAT3_CIS: Attagene CIS-FACTORIAL HepG2 Assay for human Signal Transducer and Activator of Transcription 3 (STAT3) (AID 2282963); settings: HepG2, Attagene cis-factorial STAT3 reporter transcription; actives raise or lower the signal
# Chain of Signal transducer and activator of transcription 3 (Homo sapiens) (P40763 whole entry, looked up): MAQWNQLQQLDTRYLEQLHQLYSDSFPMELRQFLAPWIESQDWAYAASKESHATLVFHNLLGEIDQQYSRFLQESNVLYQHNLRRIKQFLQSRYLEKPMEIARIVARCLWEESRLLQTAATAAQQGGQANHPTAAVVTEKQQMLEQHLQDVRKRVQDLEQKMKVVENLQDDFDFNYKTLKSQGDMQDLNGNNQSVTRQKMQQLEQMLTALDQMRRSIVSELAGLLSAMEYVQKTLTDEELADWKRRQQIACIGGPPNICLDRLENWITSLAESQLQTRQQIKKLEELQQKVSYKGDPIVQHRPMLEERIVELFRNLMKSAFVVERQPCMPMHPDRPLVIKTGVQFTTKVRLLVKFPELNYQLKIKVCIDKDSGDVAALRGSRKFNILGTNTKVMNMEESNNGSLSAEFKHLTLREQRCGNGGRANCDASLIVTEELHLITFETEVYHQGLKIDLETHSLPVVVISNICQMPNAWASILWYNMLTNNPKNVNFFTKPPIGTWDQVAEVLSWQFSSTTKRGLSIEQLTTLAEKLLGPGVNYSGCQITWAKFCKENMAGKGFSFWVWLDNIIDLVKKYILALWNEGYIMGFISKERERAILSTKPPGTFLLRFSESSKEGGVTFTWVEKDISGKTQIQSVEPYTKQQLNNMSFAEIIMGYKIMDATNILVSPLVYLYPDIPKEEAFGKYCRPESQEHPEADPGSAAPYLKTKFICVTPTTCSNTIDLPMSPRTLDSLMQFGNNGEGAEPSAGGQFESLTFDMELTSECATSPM
# Procedure, shortened: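 Transcript-level reporter assay. HepG2 transient MRTU transfection, 24 h exposure, fluorescence detection after RT-PCR and CE; DMSO baseline.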
# [17] = ATG_TA_CIS: Attagene CIS-FACTORIAL HepG2 Assay for human TA Basal Promoter (AID 2282964); settings: HepG2 Attagene CIS-factorial TA basal promoter reporter; actives raise or lower the signal
# Procedure, shortened: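 Read-out: fluorescent reporter-transcript fragments resolved by capillary electrophoresis after RT-PCR and HpaI digestion. Source: HepG2 cells carrying transiently transfected multi-reporter cis constructs, treated 24 h. Endpoint fitted bidirectionally relative to DMSO.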
# [18] = target: Hepatocyte nuclear factor 6 (Homo sapiens) (UniProt Q9UBC0); test: ATG_HNF6_CIS: Attagene CIS-FACTORIAL HepG2 Assay for human Hepatocyte Nuclear Factor 6 (HNF6) (AID 2282952); settings: HepG2 Attagene cis-factorial HNF6 reporter transcription; actives raise or lower the signal
# Chain of Hepatocyte nuclear factor 6 (Homo sapiens) (Q9UBC0 whole entry, looked up, the tested form may be a part): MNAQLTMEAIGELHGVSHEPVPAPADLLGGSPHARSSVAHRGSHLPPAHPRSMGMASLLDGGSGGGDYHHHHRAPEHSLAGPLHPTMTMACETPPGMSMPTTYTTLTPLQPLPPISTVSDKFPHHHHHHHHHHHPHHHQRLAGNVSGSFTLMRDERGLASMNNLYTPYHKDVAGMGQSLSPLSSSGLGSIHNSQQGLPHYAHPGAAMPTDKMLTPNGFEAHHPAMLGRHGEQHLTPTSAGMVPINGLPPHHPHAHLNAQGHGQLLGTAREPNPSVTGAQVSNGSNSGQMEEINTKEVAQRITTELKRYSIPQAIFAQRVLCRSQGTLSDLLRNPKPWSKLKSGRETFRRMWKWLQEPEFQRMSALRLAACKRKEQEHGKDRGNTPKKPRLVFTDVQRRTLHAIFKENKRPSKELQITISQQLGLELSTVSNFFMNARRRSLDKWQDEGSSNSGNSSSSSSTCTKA
# Procedure, shortened: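 HepG2 cells transiently transfected with cis-element-driven multiplexed reporter units measuring endogenous transcription factor activity. After 24 h exposure, reporter mRNA quantified by RT-PCR, FAM-labelled fragments and capillary electrophoresis; bidirectional fitting versus DMSO.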
# [19] = target: Paired box protein Pax-6 (Homo sapiens) (UniProt P26367); test: ATG_Pax6_CIS: Attagene CIS-FACTORIAL HepG2 Assay for human Paired Box 6 (PAX6) (AID 2282956); settings: HepG2 CIS-FACTORIAL PAX6 reporter transcription, RNA readout; actives raise or lower the signal
# Chain of Paired box protein Pax-6 (Homo sapiens) (P26367 whole entry, looked up): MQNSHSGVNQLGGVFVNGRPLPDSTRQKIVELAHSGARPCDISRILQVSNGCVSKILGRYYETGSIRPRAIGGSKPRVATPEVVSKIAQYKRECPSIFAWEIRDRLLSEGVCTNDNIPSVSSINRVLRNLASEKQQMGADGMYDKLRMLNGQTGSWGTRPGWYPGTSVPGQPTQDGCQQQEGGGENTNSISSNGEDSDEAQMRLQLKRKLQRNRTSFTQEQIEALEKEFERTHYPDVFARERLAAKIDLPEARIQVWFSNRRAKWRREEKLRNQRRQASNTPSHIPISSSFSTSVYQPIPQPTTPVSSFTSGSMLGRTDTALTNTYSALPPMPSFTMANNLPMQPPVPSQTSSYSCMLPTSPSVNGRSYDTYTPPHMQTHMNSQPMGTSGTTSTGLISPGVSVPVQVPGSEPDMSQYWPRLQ
# Procedure, shortened: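 Transient MRTU transfection of HepG2 → compound exposure 24 h → TriZol RNA, oligo(dT) RT → PCR, 6-FAM primer extension, HpaI cut → capillary electrophoresis; activity fitted both directions against DMSO.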
# [20] = ATG_GRE_CIS: Attagene CIS-FACTORIAL HepG2 Assay for human Glucocorticoid Response Elements (GRE) (AID 2282947); settings: HepG2 GRE cis-reporter, Attagene multiplex mRNA; actives raise or lower the signal
# Procedure, shortened: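 Following 24 h chemical exposure of transiently transfected HepG2 cells, total RNA was reverse-transcribed and reporter cDNA amplified, fluorescently labelled and sized by capillary electrophoresis. Signal gain or loss was fitted relative to DMSO vehicle.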
structure (smiles),measurement,setting,value
Cc1c(O)cccc1O,outcome,[1],inactive
same,outcome,[2],inactive
same,outcome,[3],inactive
same,outcome,[4],inactive
same,outcome,[5],inactive
same,outcome,[6],inactive
same,outcome,[7],inactive
same,outcome,[8],inactive
same,outcome,[9],inactive
same,AC50,[10],127 µM (active)
same,outcome,[11],inactive
same,outcome,[12],inactive
same,outcome,[13],inactive
same,outcome,[14],inactive
same,outcome,[15],inactive
same,outcome,[16],inactive
same,outcome,[17],inactive
CCNc1nc(NC(C)(C)C)nc(OC)n1,outcome,[1],inactive
same,outcome,[2],inactive
same,outcome,[3],inactive
same,outcome,[4],inactive
same,outcome,[5],inactive
same,outcome,[6],inactive
same,outcome,[18],inactive
same,outcome,[7],inactive
same,outcome,[8],inactive
same,outcome,[19],inactive
same,AC50,[10],10.3 µM (active)
same,outcome,[13],inactive
same,outcome,[14],inactive
same,outcome,[15],inactive
same,outcome,[16],inactive
same,outcome,[17],inactive
CCCCC/C=C\C/C=C\CCCCCCCC(=O)O,outcome,[1],inactive
same,AC50,[2],76.3 µM (active)
same,outcome,[4],inactive
same,outcome,[5],inactive
same,AC50,[6],26.6 µM (active)
same,AC50,[7],150 µM (active)
same,AC50,[8],149 µM (active)
same,AC50,[10],64.1 µM (active)
same,AC50,[11],35.1 µM (active)
same,AC50,[12],39.6 µM (active)
same,outcome,[13],inactive
same,outcome,[14],inactive
same,outcome,[15],inactive
same,outcome,[16],inactive
same,AC50,[17],100 µM (active)
CC(=O)OCC=C(C)C,outcome,[1],inactive
same,outcome,[20],inactive
same,outcome,[3],inactive
same,outcome,[4],inactive
same,outcome,[5],inactive
same,outcome,[6],inactive
same,outcome,[18],inactive
same,outcome,[7],inactive
same,outcome,[8],inactive
same,outcome,[9],inactive
same,outcome,[19],inactive
same,AC50,[10],52.1 µM (active)
same,outcome,[11],inactive
same,outcome,[12],inactive
same,outcome,[13],inactive
same,outcome,[14],inactive
same,outcome,[15],inactive
COc1ccc(C(=O)c2ccccc2)c(O)c1,outcome,[1],inactive
same,outcome,[20],inactive
same,outcome,[3],inactive
same,outcome,[4],inactive
same,outcome,[5],inactive
same,outcome,[6],inactive
same,outcome,[18],inactive
same,outcome,[7],inactive
same,AC50,[8],130 µM (active)
same,AC50,[9],85.9 µM (active)
same,AC50,[19],149 µM (active)
same,AC50,[10],26.7 µM (active)
same,AC50,[11],121 µM (active)
same,AC50,[12],100 µM (active)
same,outcome,[13],inactive
same,outcome,[14],inactive
same,outcome,[15],inactive
same,outcome,[16],inactive
CCCSSCCC,outcome,[1],inactive
same,outcome,[20],inactive
same,outcome,[3],inactive
same,outcome,[4],inactive
same,outcome,[5],inactive
same,outcome,[6],inactive
same,outcome,[18],inactive
same,outcome,[7],inactive
same,outcome,[8],inactive
same,outcome,[9],inactive
same,outcome,[19],inactive
same,outcome,[10],inactive
same,outcome,[11],inactive
same,outcome,[12],inactive
same,outcome,[13],inactive
same,outcome,[14],inactive
same,outcome,[15],inactive
same,outcome,[17],inactive
CC1C(C)(C)C2=C(C(=O)CCC2)C1(C)C (stereo not given),outcome,[1],inactive
same,outcome,[20],inactive
same,outcome,[3],inactive
same,outcome,[4],inactive
same,outcome,[5],inactive
same,outcome,[6],inactive
same,outcome,[18],inactive
same,outcome,[7],inactive
same,outcome,[8],inactive
same,outcome,[9],inactive
same,outcome,[19],inactive
same,AC50,[10],6.01 µM (active)
same,outcome,[11],inactive
same,outcome,[12],inactive
same,outcome,[13],inactive
same,outcome,[14],inactive
same,outcome,[15],inactive
same,outcome,[16],inactive
same,outcome,[17],inactive
